Source: PubChem
Only some compounds are listed: those with a hit (about 1.4% of all), similar ones and a draw of the others.
LANA-H2A inh – blocks KSHV LANA binding to histone H2A/H2B; Q9QR71; cell-free LANA-H2A/H2B peptide, fluorescence polarization; inhibition, % (test concentration not listed); 0.6% of 320,000 active; AID 2629; in the data active = inhibition mostly above about 10%, no sharp cut-off; inactive = mostly below about 6.7%
HDAC3 inhib – human HDAC3 inhibition; O15379; recombinant HDAC3, fluorogenic peptide/trypsin coupled, fluorescence; inhibition, % at 8.3 µM; 0.15% of 320,000 active; in the data active = inhibition above about 26%, passing the limit was not always enough; inconclusive = no clear call, values can overlap the other calls
Target sequence (O15379 whole entry, looked up): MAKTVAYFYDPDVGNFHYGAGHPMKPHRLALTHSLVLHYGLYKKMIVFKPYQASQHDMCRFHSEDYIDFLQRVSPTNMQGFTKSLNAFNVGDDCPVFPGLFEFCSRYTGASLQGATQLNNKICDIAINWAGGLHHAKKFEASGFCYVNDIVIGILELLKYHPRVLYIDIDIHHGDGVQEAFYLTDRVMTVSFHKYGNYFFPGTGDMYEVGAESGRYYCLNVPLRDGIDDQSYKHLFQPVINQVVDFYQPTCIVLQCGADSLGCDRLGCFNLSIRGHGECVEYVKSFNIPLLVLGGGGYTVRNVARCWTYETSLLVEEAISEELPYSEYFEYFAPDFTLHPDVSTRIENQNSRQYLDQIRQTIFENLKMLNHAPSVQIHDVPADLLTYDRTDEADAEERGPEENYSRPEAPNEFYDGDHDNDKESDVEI
A3G deaminase – blocks human APOBEC3G single-stranded DNA deamination; Q9HC16; recombinant A3G, ssDNA deamination FAM/TAMRA fluorescence; inhibition, % at 20 µM; 0.28% of 330,000 active; AID 493012;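 active = inhibition of at least 40% at 20 µM, with no more than 30% in the related APOBEC3A deaminase screen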
A3A deaminase – blocks human APOBEC3A ssDNA deamination | P31941 | recombinant A3A, FAM/TAMRA ssDNA deamination fluorescence | inhibition, % at 20 µM | 0.41% of 330,000 active;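 active = at least 40% inhibition at 20 µM here, with at most 30% in a related deaminase screen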
Numbers stand for hits; 0 = inactive; ? = inconclusive; - = no result given; + = active, no number.

SMILES	LANA-H2A inh	HDAC3 inhib	A3G deaminase	A3A deaminase
CC(NC(=O)CNC(=O)[C@@H]1Cc2ccccc2CN1)c1ccccc1 (stereo not given in full)	0	0	0	0
Cc1ccc(C(C)C)c(OCC(=O)Nc2ccc(N3CCN(S(C)(=O)=O)CC3)cc2)c1	50	0	0	0
COc1ccccc1-c1n[nH]c(=S)n1N	0	0	0	0
O=C(c1ccc(-c2ccccc2)c(F)c1)C1CCCN(C(=O)c2cncs2)C1 (stereo not given)	14	0	0	0
CCc1ccccc1NC(=O)C1CCCN1S(=O)(=O)c1ccc2c(c1)n(C)c(=O)c(=O)n2C (stereo not given)	0	0	0	0
CCOC(=O)N1CCC(NC(=O)c2cc(COc3ccccc3SC)on2)CC1	0	0	0	0
Cc1ccc(CCN2C(Nc3ccccc3)=NC[C@@H]2C)cc1	0	0	0	0
CCCCCCCCOC(=O)c1c(CSC(=N)N)n(C)c2cc(Br)c(OC(C)=O)cc12	0	33	0	0
CN1CCN(S(=O)(=O)NC[C@H]2O[C@@H](n3cnc4c(N)ncnc43)[C@H](O)[C@@H]2O)CC1	-	-	0	0
COc1ccc2[nH]cc(CCNC(=O)C3CCCCC3)c2c1	12.4	0	0	0
CC(C)(C)NC(=O)CC1C[C@H](C(=O)N2CCCCC2)[C@@]2(CCc3ccccc3)c3[nH]c4ccccc4c3CCN2C1=O (stereo not given in full)	32.4	0	0	0
CC/C(=N\NC(=O)Cc1ccc(Br)cc1)c1cccs1	0	0	0	0
COc1ccc(OC)c(C2CC(=O)N3CN(c4cccc(Cl)c4C)CSC3=C2C#N)c1 (stereo not given)	0	37	0	0
Cc1nc2c(C)cccn2c1/C(O)=C1\C(=O)C(=O)N(CCN(C)C)C1c1ccccc1 (stereo not given)	12	0	0	0
Cn1c(=O)c(=O)n(C)c2cc(S(=O)(=O)N3CCC(Cc4ccccc4)CC3)ccc21	12.6	0	0	0
CC(Sc1nnc(C2CC2)n1C1CC1)C(=O)NCc1cccs1 (stereo not given)	-	-	0	0
CCN1CC=C2C(C#N)=C(N)C(C#N)(C#N)C(CCc3ccccc3)C2C1 (stereo not given)	25	0	0	0
C[N+](C)(C)c1ccc(/C=N/Nc2nc(Cl)c(C#N)c(Cl)c2Cl)cc1	54	0	-	-
CN(C)c1ccc2nc3c(=O)[nH]c(=O)nc-3n(CC(O)C(O)C(O)CO)c2c1 (stereo not given)	30.4	-	0	0
CN(Cc1ccccc1)C(=O)C1CCCN1S(=O)(=O)c1ccc2c(c1)n(C)c(=O)c(=O)n2C (stereo not given)	23.8	0	0	0
CC1=CC(=O)c2c(O)ccc(O)c2C1=O	17	0	-	-
CC(C)(C)C1CCC(OC(=O)CN2CCOCC2)CC1 (stereo not given)	0	0	0	0
CCN1CCN(c2ccc(S(=O)(=O)N3CCCCC3)cc2NC(=O)COc2ccccc2)CC1	0	-	0	0
C[N+]1(C)CCC(=C(c2ccccc2)c2ccccc2)CC1	15.3	0	0	0
O=C(O)c1cc2nc(-c3ccc(F)cc3)cc(C(F)(F)F)n2n1	0	0	0	0
SMILES	LANA-H2A inh	HDAC3 inhib	A3G deaminase	A3A deaminase
COc1ccc(S(=O)(=O)Nc2ccc3c(c2)C(=O)N([C@H](C)CO)C[C@H](C)[C@@H](CN(C)S(C)(=O)=O)O3)cc1	0	0	0	0
C=CCn1c(C(c2ccccc2)c2ccccc2)n[nH]c1=S	0	0	0	0
O=C(COC(=O)c1cncc(Br)c1)NC12CC3CC(CC(C3)C1)C2	20	0	0	0
Cc1csc(/C(=N/OC(=O)c2ccco2)C(N)=O)n1	0	27.7	0	0
CCN(CC)C(=O)C1c2ccccc2Oc2ccccc21	14	0	0	0
Cn1c(SCC(=O)Nc2ccc(N3CCOCC3)c(Cl)c2)nnc1-c1ccccc1	40.3	0	0	0
Nc1cc(OC(=O)c2ccc(F)cc2)nn1S(=O)(=O)c1ccc(F)cc1	0	60	0	0
Cc1cc(C)c(S(=O)(=O)c2ccccc2C(C)C)c(=O)[nH]1	0	0	-	-
O=C(O)C1CC(c2ccccc2)=NO1 (stereo not given)	0	0	0	0
O=C1c2ccccc2C(=O)c2c1cccc2N1CCCC1	0	0	-	-
O=C(NC1CCCCC1)N1CCN(S(=O)(=O)c2ccc(F)cc2)CC1	17	0	0	0
Cc1cc(Br)ccc1NC(=O)CN(C)C(=O)CNC(=O)Cc1ccccc1	0	0	0	0
CCOc1ccc(N(CC(=O)Nc2cccc(Br)c2)S(C)(=O)=O)cc1	35.7	0	0	0
CCCCN(C(=O)COC(=O)c1nc2nc(C)cc(C)n2n1)C1CCS(=O)(=O)C1 (stereo not given)	-	0	0	0
CCCCCC(=O)N1CC2(CC(c3cccc(NC(=O)[C@@H]4CCC(=O)N4)c3)=NO2)C[C@@H]1C(N)=O (stereo not given in full)	0	0	0	0
N#CCC(=O)NNC(=S)NC(=O)C(c1ccccc1)c1ccccc1	0	0	0	0
CCN(CC(=O)NCc1cccs1)C(=O)c1ccc(S(=O)(=O)N(CC)c2ccccc2)cc1	0	0	0	0
CC(Sc1nnc(C2CC2)n1C1CC1)C(=O)Nc1cccc(S(=O)(=O)N(C)C)c1 (stereo not given)	+	0	0	0
Cc1ccccc1NC(=O)CSc1n[nH]c(-c2ccco2)n1	15.8	0	0	0
CC(=O)N1CC=C2C(C#N)=C(N)C(C#N)(C#N)[C@H](c3ccoc3)[C@H]2C1	0	0	0	0
O=S(=O)(C=C(c1ccccc1)c1ccccc1)c1ccccc1	15	0	0	0
O=C1CC2(CCN(C(=O)c3cccc(Br)c3)CC2)Oc2ccccc21	19	0	0	0
O=C(NC1CC1)c1ccc(NS(=O)(=O)c2ccccc2)cc1	0	0	0	0
Cc1ccc(S(=O)(=O)N2CCC(C(=O)Nc3nnc(-c4ccco4)s3)CC2)cc1	0	0	0	0
O=C(CCN1CCCCO1)N1CCCC(N2CCN(c3ccc(F)cc3)CC2)C1 (stereo not given)	13.2	0	0	0
SMILES	LANA-H2A inh	HDAC3 inhib	A3G deaminase	A3A deaminase
COCC(=O)N1CCC(Oc2ccc(C(=O)N3CCCCC3COC)cc2)CC1 (stereo not given)	0	0	0	0
COc1cccc(OC)c1OCCCOc1c(OC)cccc1OC	0	0	0	0
COc1ccc(C(=O)n2cnc(N)n2)cc1	0	70.7	0	0
COC(=O)c1ccc(CSc2nnc(C)s2)cc1	0	0	0	0
CNC(=O)COC(=O)c1cc(F)c(F)cc1Cl	20	0	0	0
Cc1[nH]nc(SCC(=O)NCCc2ccccc2)c1[N+](=O)[O-]	12.3	0	0	0
COC(=O)[C@]1(Cc2ccccc2)N[C@H](CN(C)C(C)=O)[C@@H]2C(=O)N(Cc3ccccc3)C(=O)[C@@H]21	-	-	0	0
